Read-out in assay [1]: C-C motif chemokine 2 (Homo sapiens) (UniProt P13500)
Nature of the assay: BSK_KF3CT_MCP1: BioMAP Diversity Plus: KF3CT Assay for Monocyte Chemoattractant Protein 1 (MCP1/CCL2) Biomarker Activity (AID 2283073). Conditions: primary human keratinocytes with fibroblasts; actives raise or lower the signal. An outline of the steps: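 Human keratinocyte–foreskin fibroblast co-culture; MCP-1 measured by ELISA 24 h after dosing. Bidirectional fit vs DMSO; cytotoxicity tracked by SRB total protein in parallel cultures.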

Read-out in assay [2]: Matrix Metallopeptidase 9 (MMP9), MMP9 (gene 4318)
Kind of assay: BSK_KF3CT_MMP9: BioMAP Diversity Plus: KF3CT Assay for Matrix Metallopeptidase 9 (MMP9) Biomarker Activity (AID 2283074). To be noted: primary human keratinocytes with fibroblasts; actives raise or lower the signal. An outline of the steps:
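ELISA read-out of MMP-9 at 24 h post-dosing in a co-culture of human skin keratinocytes and foreskin fibroblasts. Gain or loss of signal was fitted in both directions against DMSO.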

Read-out in assay [3]: urokinase plasminogen activator (uPA), PLAU (gene 5328)
Nature of the assay: BSK_KF3CT_uPA: BioMAP Diversity Plus: KF3CT Assay for urokinase plasminogen activator (uPA) Biomarker Activity (AID 2283075). To be noted: primary human keratinocytes with fibroblasts; actives raise or lower the signal. An outline of the steps:
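Skin co-culture (keratinocytes + foreskin fibroblasts), human primary; 24 h post-dose; uPA by ELISA; gain/loss fit vs DMSO baseline.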

Read-out in assay [4]: CD40, CD40 (gene 958)
Nature of the assay: BSK_LPS_CD40: BioMAP Diversity Plus: LPS Assay for CD40 Biomarker Activity (AID 2283076). Conditions: primary human HUVEC with PBMC; actives raise or lower the signal. An outline of the steps:
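HUVEC plus PBMC co-culture stimulated with LPS; CD40 quantified by ELISA 24 h after compound dosing. Fitting was bidirectional relative to DMSO. SRB staining of parallel cultures flagged overt cytotoxicity.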

Read-out in assay [5]: E-selectin (Homo sapiens) (UniProt P16581)
Kind of assay: BSK_LPS_Eselectin: BioMAP Diversity Plus: LPS Assay for Eselectin Biomarker Activity (AID 2283077). To be noted: primary human HUVEC with PBMC; actives raise or lower the signal. An outline of the steps: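 Human umbilical vein endothelial cells co-cultured with PBMC under LPS stimulation; cell-surface E-selectin measured by ELISA 24 h after dosing. Change in either direction versus DMSO, with SRB total-protein staining in parallel cultures for cytotoxicity.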

Read-out in assay [6]: Interleukin-8 (IL8), CXCL8 (gene 3576)
Nature of the assay: BSK_LPS_IL8: BioMAP Diversity Plus: LPS Assay for Interleukin-8 (IL8) Biomarker Activity (AID 2283078). To be noted: primary human HUVEC with PBMC; actives raise or lower the signal. An outline of the steps: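 Human umbilical vein endothelial cells co-cultured with PBMC, LPS-stimulated, exposed to compound for 24 h. IL-8 quantified by ELISA; fitted in both directions against DMSO, with SRB total-protein staining of parallel cultures for cytotoxicity.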

The nature of assay [7]: BSK_LPS_SRB: Viability Assessment in the BioMAP Diversity Plus: LPS Assay (AID 2283079).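 Further: total protein by sulforhodamine B absorbance as a cytotoxicity measure; measured one day after compound addition.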 To be noted: primary human HUVEC with PBMC. An outline of the steps:
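Co-culture of human umbilical vein endothelial cells and PBMC, read 24 h after dosing. Total protein by 0.1% SRB staining after 10% TCA fixation, absorbance at 560 nm; bidirectional fit against DMSO.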

Read-out in assay [8]: Interleukin-1 alpha (IL1a), IL1A (gene 3552)
Nature of the assay: BSK_LPS_IL1a: BioMAP Diversity Plus: LPS Assay for Interleukin-1 alpha (IL1a) Biomarker Activity (AID 2283080). Conditions: primary human HUVEC with PBMC; actives raise or lower the signal. In a few lines: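 Human umbilical vein endothelial cells co-cultured with PBMC and stimulated with LPS; IL-1a measured by ELISA 24 h after dosing. Bidirectional fitting against DMSO; cytotoxicity checked by SRB staining in parallel cultures.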

Read-out in assay [9]: Monocyte Chemoattractant Protein-1 (MCP1), CCL2 (gene 6347)
Nature of the assay: BSK_LPS_MCP1: BioMAP Diversity Plus: LPS Assay for Monocyte Chemoattractant Protein-1 (MCP1) Biomarker Activity (AID 2283081). To be noted: primary human HUVEC with PBMC; actives raise or lower the signal. An outline of the steps:
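Human umbilical vein endothelial cells co-cultured with PBMC, LPS-stimulated; secreted MCP-1 measured by ELISA 24 h after compound addition. Bidirectional curve fitting against DMSO baseline; SRB total-protein staining in parallel cultures for cytotoxicity.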

Assay [10] in a line: BSK_LPS_PGE2: BioMAP Diversity Plus: LPS Assay for Prostaglandin E2 (PGE2) Biomarker Activity (AID 2283082). To be noted: primary human HUVEC with PBMC; actives raise or lower the signal. An outline of the steps:
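Compounds were added to the LPS co-culture of endothelium and PBMC, and PGE2 was measured by ELISA after 24 h. Responses in either direction were fitted with DMSO as baseline.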

Read-out in assay [11]: Macrophage colony-stimulating factor (MCSF), CSF1 (gene 1435)
Kind of assay: BSK_LPS_MCSF: BioMAP Diversity Plus: LPS Assay for Macrophage colony-stimulating factor (MCSF) Biomarker Activity (AID 2283083). To be noted: primary human HUVEC with PBMC; actives raise or lower the signal. In a few lines: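 HUVEC–PBMC co-culture, M-CSF measured by ELISA 24 h after chemical dosing. Fitted in both directions relative to DMSO as negative control; overt cytotoxicity assessed by SRB total-protein staining in parallel cultures.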

Read-out in assay [12]: Tissue Factor, F3 (gene 2152)
Kind of assay: BSK_LPS_TissueFactor: BioMAP Diversity Plus: LPS Assay for Tissue Factor Biomarker Activity (AID 2283084). To be noted: primary human HUVEC with PBMC; actives raise or lower the signal. In a few lines: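 Human umbilical vein endothelial cells co-cultured with PBMC were dosed with compound. Cell-surface CD142 was measured by ELISA 24 h later. Activity was fitted bidirectionally against DMSO, with SRB total-protein staining in parallel cultures for cytotoxicity.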

Read-out in assay [13]: Tumor necrosis factor (Homo sapiens) (UniProt P01375)
Kind of assay: BSK_LPS_TNFa: BioMAP Diversity Plus: LPS Assay for Tumour Necrosis Factor alpha (TNFa) Biomarker Activity (AID 2283085). Conditions: primary human HUVEC with PBMC; actives raise or lower the signal. In a few lines: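 Cells (umbilical vein endothelium plus peripheral blood mononuclear cells) were dosed with chemical, incubated 24 h, then TNFa was quantified by ELISA; values derive from bidirectional fitting with DMSO as baseline.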

Read-out in assay [14]: Vascular cell adhesion molecule 1 (VCAM1), VCAM1 (gene 7412)
Nature of the assay: BSK_LPS_VCAM1: BioMAP Diversity Plus: LPS Assay for Vascular cell adhesion molecule 1 (VCAM1) Biomarker Activity (AID 2283086). To be noted: primary human HUVEC with PBMC; actives raise or lower the signal. In a few lines: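 Cells are dosed in an LPS-stimulated endothelial/mononuclear co-culture and, after 24 h, VCAM-1 is quantified by ELISA. Activity in either direction is fitted relative to the DMSO negative control.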

Read-out in assay [15]: CD40, CD40 (gene 958)
Kind of assay: BSK_SAg_CD40: BioMAP Diversity Plus: SAg Assay for CD40 Biomarker Activity (AID 2283088). To be noted: primary human HUVEC with PBMC; actives raise or lower the signal. An outline of the steps: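 HUVEC plus PBMC co-culture, superantigen-activated, with CD40 read by ELISA 24 h after dosing. Curves fitted in both directions against DMSO. Overt cytotoxicity checked by parallel SRB total-protein staining.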

Read-out in the next assay: CD69, CD69 (gene 969)
Kind of assay: BSK_SAg_CD69: BioMAP Diversity Plus: SAg Assay for CD69 Biomarker Activity (AID 2283089).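 On AC50: cell surface CD69 protein quantified by ELISA with fluorescence detection.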 Conditions: primary human HUVEC with PBMC; actives raise or lower the signal. An outline of the steps:
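Values derive from bidirectional fitting relative to DMSO vehicle. Cells: umbilical vein endothelium plus peripheral blood mononuclear cells, treated 24 h before fluorescent ELISA for CD69.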

Read-out in assay [16]: Monocyte Chemoattractant Protein-1 (MCP1), CCL2 (gene 6347)
Kind of assay: BSK_SAg_MCP1: BioMAP Diversity Plus: SAg Assay for Monocyte Chemoattractant Protein-1 (MCP1) Biomarker Activity (AID 2283090). To be noted: primary human HUVEC with PBMC; actives raise or lower the signal. In a few lines: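 Values derive from bidirectional fitting of ELISA-measured MCP1 against DMSO controls. Readings were taken 24 h after dosing human vascular endothelial cells co-cultured with peripheral blood mononuclear cells under superantigen stimulation.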

Read-out in assay [17]: E-selectin (Homo sapiens) (UniProt P16581)
Nature of the assay: BSK_SAg_Eselectin: BioMAP Diversity Plus: SAg Assay for Eselectin Biomarker Activity (AID 2283091). Conditions: primary human HUVEC with PBMC; actives raise or lower the signal. An outline of the steps: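 Human umbilical vein endothelial cells co-cultured with peripheral blood mononuclear cells, SAg system. E-selectin is measured by ELISA 24 h after dosing and fitted bidirectionally against DMSO. Cytotoxicity is checked by SRB staining of parallel cultures.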

Read-out in assay [18]: Transforming growth factor beta 1 (TGFb1), TGFB1 (gene 7040)
Nature of the assay: BSK_KF3CT_TGFb1: BioMAP Diversity Plus: KF3CT Assay for Transforming growth factor beta 1 (TGFb1) Biomarker Activity (AID 2283072). To be noted: primary human keratinocytes with fibroblasts; actives raise or lower the signal. In a few lines: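 KF3CT co-culture (keratinocytes + fibroblasts), 24 h exposure → TGF-b1 ELISA → bidirectional fit, DMSO = baseline. Parallel SRB total-protein staining (0.1% SRB, 10% TCA fixation, 560 nm) for cytotoxicity.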

Some structures have more than one record in an assay (separate samples or runs), and their calls can disagree. Active and inactive are the calls of the source. How the source made its calls: active means hit-call score of the fitted dose curve at least 0.9, where 1 is the maximum; inactive means score below 0.9.

Tumor necrosis factor (Homo sapiens), sequence (P01375 whole entry, looked up): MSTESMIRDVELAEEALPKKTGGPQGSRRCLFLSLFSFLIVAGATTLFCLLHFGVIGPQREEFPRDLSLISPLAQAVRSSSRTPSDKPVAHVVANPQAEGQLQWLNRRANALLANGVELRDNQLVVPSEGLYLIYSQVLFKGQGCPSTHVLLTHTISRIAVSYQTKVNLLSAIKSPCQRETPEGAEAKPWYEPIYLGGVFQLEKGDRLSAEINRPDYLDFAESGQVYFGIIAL
E-selectin (Homo sapiens), sequence (P16581 whole entry, looked up): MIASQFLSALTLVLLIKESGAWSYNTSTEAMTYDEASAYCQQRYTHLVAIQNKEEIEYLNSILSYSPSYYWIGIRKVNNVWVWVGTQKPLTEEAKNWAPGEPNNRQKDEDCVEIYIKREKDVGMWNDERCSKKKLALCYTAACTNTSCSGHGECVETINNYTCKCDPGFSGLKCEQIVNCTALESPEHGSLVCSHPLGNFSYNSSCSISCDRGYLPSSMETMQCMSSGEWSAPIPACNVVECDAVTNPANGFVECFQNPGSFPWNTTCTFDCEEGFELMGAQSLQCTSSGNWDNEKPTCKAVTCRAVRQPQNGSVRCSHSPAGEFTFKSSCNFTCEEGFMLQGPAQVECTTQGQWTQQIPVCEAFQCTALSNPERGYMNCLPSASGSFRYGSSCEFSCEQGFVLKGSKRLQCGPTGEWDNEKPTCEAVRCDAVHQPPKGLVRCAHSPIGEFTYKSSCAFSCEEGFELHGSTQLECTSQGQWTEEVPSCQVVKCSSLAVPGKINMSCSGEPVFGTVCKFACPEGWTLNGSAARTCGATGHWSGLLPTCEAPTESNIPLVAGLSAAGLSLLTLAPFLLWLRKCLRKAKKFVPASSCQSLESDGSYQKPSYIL

As to `C=C(C)C(=O)OCCC(F)(F)C(F)(F)C(F)(F)C(F)(F)C(F)(F)C(F)(F)C(F)(F)C(F)(F)F`, the outcome was “inactive” in assay [1]; “inactive” in [2]; “inactive” in assay [3]; “inactive” with CD40, CD40 (gene 958) [4]; “inactive” in assay [5]; “inactive” in assay [6]. The outcome in [7], in assay [8], in assay [9], in assay [10], in assay [11] and in assay [12] was inactive. In addition, the outcome was “inactive” in assay [13]; “inactive” in assay [14]; “inactive” with CD40, CD40 (gene 958) [15]; “inactive” with CD69, CD69 (gene 969); “inactive” in assay [16]; “inactive” in assay [17]. In assay [14], the AC50 (usually the concentration giving half of the maximal activity seen) is 1.22 µM (active).
As to `C[C@]12CC[C@@H]3c4ccc(O)cc4CC[C@H]3[C@@H]1CC[C@@H]2O`, the outcome in assay [18] is “inactive”; in [1], “inactive”; in [2] it was “inactive”; in assay [3] it was “inactive”; with CD40, CD40 (gene 958) [4], “inactive”; in [5], “inactive”. The result in assay [6], in assay [8], in assay [9], in assay [10], in [11] and in [12] was inactive. In addition, the outcome in [13] and in assay [17] was inactive. Also, the AC50 was 12 µM (active) in assay [7]; 16.5 µM (active) in assay [14]; 15.8 µM (active) with CD40, CD40 (gene 958) [15]; 20 µM (active) in the assay with CD69, CD69 (gene 969).
For `COC(=O)c1ccc(C(=O)OC)cc1`, the outcome in [18] is “inactive”; in assay [1], “inactive”; in assay [2] it was “inactive”; in assay [3], “inactive”; with CD40, CD40 (gene 958) [4], “inactive”; in assay [5] it was “inactive”. Also, the result in assay [6], in assay [7], in assay [8], in assay [9], in assay [10] and in assay [11] was inactive. Also, the outcome was “inactive” in assay [12]; “inactive” in assay [13]; “inactive” in [14]; “inactive” with CD40, CD40 (gene 958) [15]; “inactive” with CD69, CD69 (gene 969); “inactive” in assay [16]. The result in [17] was inactive.

Source of the values: PubChem BioAssay (EPA / NIEHS).
